Molecular target: T1, NL_v2_PPR7 (Artificial Sequence)
T1 chain: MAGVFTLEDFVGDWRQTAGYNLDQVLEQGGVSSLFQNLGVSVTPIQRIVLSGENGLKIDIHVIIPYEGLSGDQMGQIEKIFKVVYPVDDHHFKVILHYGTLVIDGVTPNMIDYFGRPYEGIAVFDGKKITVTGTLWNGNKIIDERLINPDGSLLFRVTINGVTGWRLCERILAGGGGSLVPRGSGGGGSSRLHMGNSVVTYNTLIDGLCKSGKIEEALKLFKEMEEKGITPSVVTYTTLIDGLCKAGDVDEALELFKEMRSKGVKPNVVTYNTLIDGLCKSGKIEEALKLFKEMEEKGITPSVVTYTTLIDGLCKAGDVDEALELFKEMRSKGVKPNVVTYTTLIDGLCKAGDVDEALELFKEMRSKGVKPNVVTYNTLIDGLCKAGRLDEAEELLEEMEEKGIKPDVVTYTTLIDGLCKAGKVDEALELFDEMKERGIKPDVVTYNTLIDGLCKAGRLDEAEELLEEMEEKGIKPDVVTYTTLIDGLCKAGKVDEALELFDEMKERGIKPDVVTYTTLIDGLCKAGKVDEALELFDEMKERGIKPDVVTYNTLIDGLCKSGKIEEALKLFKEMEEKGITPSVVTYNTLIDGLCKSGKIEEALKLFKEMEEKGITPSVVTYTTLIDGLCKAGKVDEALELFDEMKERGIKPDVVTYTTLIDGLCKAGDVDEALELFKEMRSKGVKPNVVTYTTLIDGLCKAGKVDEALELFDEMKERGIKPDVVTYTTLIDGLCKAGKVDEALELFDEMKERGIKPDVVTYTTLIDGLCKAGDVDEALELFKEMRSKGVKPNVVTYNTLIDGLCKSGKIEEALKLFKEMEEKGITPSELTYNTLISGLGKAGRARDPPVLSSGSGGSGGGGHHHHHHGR
Test: RPB-ELISA
Conditions: tags: N-terminal luciferase, C-terminal 6xHis; label: 5'-biotin; ssRNA
Description: RNA probes consisting of a designed 30-base sequence containing 18 bases of the target sequence and modified by biotinylation at the 5′ end (RNA_1, RNA_2, RNA_3, RNA_4, and RNA_5, SEQ ID NOS: 61 to 65) were synthesized (Grainer). To a streptavidin-coated plate (Thermo fisher), the 5′-end biotinylated RNA probes were added, reaction was allowed at room temperature for 30 minutes, and the plate was washed with a lysis buffer (20 mM Tris-HCl, pH 7.6, 150 mM NaCl, 5 mM MgCl₂, 0.5% NP-40, 1 mM DTT, 0.1% BSA). For background measurement, wells to which RNA was not added, but 100 μL of the lysis buffer, 1 μL of 100 mM DTT, and 1 μL of 40 unit/4 RNase inhibitor (Takara, 2313A) were added were also prepared. Then, 200 μL of a blocking buffer (20 mM Tris-HCl, pH 7.6, 150 mM NaCl, 5 mM MgCl₂, 0.5% NP-40, 1 mM DTT, 1% BSA) was added, and the plate surface was blocked at room temperature for 30 minutes. Then, 100 μL of E. coli lysate containing luciferase-fused PPR protein having a luminescence level of 1.5×10⁸ LU/μL was added to each well, and the binding reaction was allowed at room temperature for 30 minutes. The well was washed 5 times with 200 μL of a washing buffer (20 mM Tris-HCl, pH 7.6, 150 mM NaCl, 5 mM MgCl₂, 0.5% NP-40, 1 mM DTT). […] The background (luminescence signal value obtained with adding the PPR protein and without adding RNA) was subtracted from the luminescences of the samples to which a solution containing each RNA and PPR protein was added, and the obtained values were used as the binding powers between the PPR protein and RNA.
By using the v2 motif, PPR proteins for 23 kinds of target sequences (T_1 to T_3, and T_5 to T_24, SEQ ID NOS: […]) were prepared (NL_v2_PPR1 to 3, and NL_v2_PPR5 to 24, SEQ ID NOS: 56 to 58 and 70 to 88), and RPB-ELISA was used to analyze bindings of all the combinations. The experimental method was the same as that used in Example 3.

Going from GGUUAGAGAUACAGUGUG to GGUGGUGAGGCCCUGGGC, the binding signal rises from 20.6 log2 luminescence to 21.4 log2 luminescence.

Going from GACUCAGGAAUCGGCUCU to GUCAGAGGGUUCUGGAUU, the binding signal rises from 20.5 log2 luminescence to 21.1 log2 luminescence.

— US20220289795, “EFFICIENT METHOD FOR PREPARING PPR PROTEIN AND USE OF THE SAME” (EditForce, Inc., published 2022)
